“And” between values parts separate entries of the source, which are not always exact repeats. Identical values can stand only once.
Assays:
[1] = system: Botulinum neurotoxin type F light chain protease (Clostridium botulinum); test: Clostridium botulinum type F light chain protease inhibitors, microsphere substrate cleavage, validation (AID 588459); settings: multiplex microsphere protease substrate cleavage assay, flow cytometry; at 10 µM; stronger effect = higher value
[2] = biological target: Botulinum neurotoxin type A (Clostridium botulinum) (UniProt P0DPI0); test: BoNT/A light chain protease inhibitors, biochemical, multiplex microsphere flow cytometry, validation set (AID 588460); settings: at 10 µM, stronger effect = higher value
[3] = biological target: Lethal factor (Bacillus anthracis) (UniProt P15917); test: Bacillus anthracis lethal factor inhibition, microsphere flow cytometry protease assay, validation at 10 µM (AID 588461); settings: multiplex microsphere protease cleavage assay, stronger effect = higher value

Measured: inhibition

CC(C)(C)[C@]1(O)CCN2C[C@H]3c4ccccc4CCc4cccc(c43)[C@@H]2C1
inactive: [1] -2.1% | [2] 0% | [3] -2.4%

Fc1ccc(-c2cc(-c3ccccc3)nc(-n3cccn3)n2)cc1
inactive: [1] -6.3% | [2] -0.2% | [3] 2.3%

Cc1ccccc1N1C(N)=NC(N)=NC1(C)C
inactive: [1] -1.5% | [2] -0.8% | [3] 6.8%

OCCN1CCN(CCCN2c3ccccc3Sc3ccc(Cl)cc32)CC1
inactive: [1] -0.8% | [2] 0.8% | [3] 1.2%

CCCCNc1ccc(C(=O)OCCN(C)C)cc1
inactive: [1] 0.2% | [2] 0.4% | [3] 2.7%

Cc1cc(Cl)cc2c1NC(=O)[C@]21[C@@H]2C(=O)N(Cc3ccccc3)C(=O)[C@@H]2[C@@H]2CCCN21
inactive: [1] 2.1% | [2] 1.7% | [3] 2.3%

CC1=NN(c2ccccc2)C(=O)C1
inactive: [1] 1.1% | [2] -3% | [3] 1.8%

CCOc1cccc(N2C(=O)CC(N(CCc3ccc(OC)c(OC)c3)C(=O)CC)C2=O)c1 (stereo unspecified)
inactive: [1] 4.3% | [2] 0.7% | [3] 0.4%

Cc1csc(N)n1
inactive: [1] 0.3% | [2] 0.1% | [3] 3%

C(=C\c1ccc2ccccc2n1)/c1ccccc1
inactive: [1] 1.3% | [2] 0.8% | [3] -3.3%

CN1CCC(=C2c3ccccc3C=Cc3ccccc32)CC1
inactive: [1] -1.3% | [2] -1.2% | [3] -8.4%

Cc1cc(C(C)(C)C)cc(C)c1CC1=NCCN1
inactive: [1] 1.3% | [2] 1.2% | [3] 1.8%

COc1cc(OC)c(C2C(C#N)=C(N)OC3=C2C(=O)CC(C)(C)C3)cc1OC (stereo unspecified)
inactive: [1] -2.6% | [2] 0.8% | [3] 4.6%

CC(=O)NCCCCCCNC(C)=O
inactive: [1] 5.8% | [2] 2.3% | [3] 10.8%

O=C1CCCN1C(=O)CCC(=O)N1CCCC1=O
inactive: [1] -1.4% | [2] 0.3% | [3] -2.8%

COc1ccc(NC(=O)C2C(=O)N(CCO)C3(C)CC2c2ccccc2O3)cc1 (stereo unspecified)
inactive: [1] 0.1% | [2] 1.3% | [3] -1.3%

c1ccc(CC2=NCCN2)cc1
inactive: [1] 1.9% | [2] -1.4% | [3] -4.7%

COc1ccc([C@H]2[C@H](C(=O)OC(C)(C)C)N3N=Cc4ccccc4C3C23C(=O)c2ccccc2C3=O)cc1OC (stereo partly specified)
inactive: [1] -0.2% | [2] 0.5% | [3] -5.5%

Cc1ccc2c(c1)c(C)cc(=O)n2CCC(=O)O
inactive: [1] 0.8% | [2] -0.2% | [3] 1.1%

Cn1cc(CN2CCCC(CO)(Cc3cccc(Cl)c3)C2)cn1 (stereo unspecified)
inactive: [1] 4.8% | [2] 1.3% | [3] -5.4%

CCC(=O)Nc1ccc(C(=O)N2CCN(C(=O)c3ccco3)CC2)cc1
inactive: [1] -2.6% | [2] -1.9% | [3] -2.7%

CC(=O)NC1C(OCCOc2ccc(Cl)cc2Cl)OC(COC(C)=O)C(OC(C)=O)C1OC(C)=O (stereo unspecified)
inactive: [1] -1.5% | [2] -0.3% | [3] -0.7%

COc1ccc(C(=O)COc2ccc(F)cc2)c(O)c1
inactive: [1] 1% | [2] -1.3% | [3] -9.8%

CC(C)=CCCC(C)CN1CCC(N2CCC(C(=O)N3CCCC3)CC2)CC1 (stereo unspecified)
inactive: [1] 1.8% | [2] -0.4% | [3] -1.1%

Cc1cccc2c(C(=O)O)cc(-c3cccnc3)nc12
inactive: [1] -2.3% | [2] -0.5% | [3] -6.1%

COC(=O)c1[nH]c2ccc(F)cc2c1NC(=O)C1=COCCO1
inactive: [1] 0% | [2] 0.8% | [3] -4.9%

CN(C)CCCN1c2ccccc2Sc2ccc(Cl)cc21
inactive: [1] -3.6% and 2.8% | [2] 0.6% | [3] -0.5% and 0.1%

COC(=O)c1ccccc1OCCOCCOc1cccc2ccc(C)nc12
inactive: [1] 0.3% | [2] 3.8% | [3] -4%

CC(C)Cc1nc(NCCN2CCOCC2)c(C#N)c2c1COC(C)(C)C2
inactive: [1] -1.6% | [2] -0.8% | [3] -3%

Cc1cc(C)cc(Nc2nc3c([nH]2)c(=O)n(C)c(=O)n3C)c1
inactive: [1] -0.8% | [2] 0.5% | [3] 4.9%

CCCCCC#CCC#CCC#CCC#CCCCC(=O)O
inactive: [1] 5.7% | [2] -0.6% | [3] -1.6%

CC(=O)OCC[N+](C)(C)C
inactive: [1] -3.2% and 0.5% | [2] 0.2% and -1.8% | [3] 3.8% and -0.3%

Fc1ccccc1CNCCC(Cc1ccccc1)c1ccc2c(c1)OCO2 (stereo unspecified)
inactive: [1] -8.9% | [2] -0.6% | [3] 1.9%

COC(=O)c1ccc(C(=O)OC)c(NC(=O)C(C)C)c1
inactive: [1] -0.3% | [2] -1.3% | [3] -1.4%

O=C(c1ccco1)N1CCCN(Cc2nc(-c3ccc4c(c3)OCO4)no2)CC1
inactive: [1] 1% | [2] 0% | [3] 3.6%

Cc1ccc(S(=O)(=O)N2CCC(C(=O)N[C@@H](C)C(=O)NC3CCS(=O)(=O)C3)CC2)cc1 (stereo partly specified)
inactive: [1] 2.1% | [2] 1.5% | [3] 11.8%

CN1C(=O)C(O)(CC(=O)/C=C/C=C/c2ccccc2)c2ccccc21 (stereo unspecified)
inactive: [1] -1.9% | [2] -0.3% | [3] -0.3%

O=c1[nH]c(=O)n([C@H]2C[C@H](O)[C@@H](CO)O2)cc1F
inactive: [1] 1.7% | [2] 1.3% | [3] 1.1%

Cc1ccc(CN2CCN(Cc3cn[nH]c3C3CCCCC3)CC2CCO)cc1 (stereo unspecified)
inactive: [1] -1.3% | [2] -0.4% | [3] -2.1%

COc1ccc(/C=C\c2nc(=O)c3ccccc3o2)cc1
inactive: [1] -0.6% | [2] -0.8% | [3] -3.7%

O=C(/C=C/c1ccco1)N1CCN(c2ccccc2)CC1
inactive: [1] -0.6% | [2] -1.8% | [3] -0.6%

C=C(C)COc1ccc(-c2n[nH]c(C)c2-c2ccc(OC)cc2)c(O)c1
inactive: [1] -1.3% | [2] -0.9% | [3] 5.2%

O=[N+]([O-])c1ccc2cn[nH]c2c1
inactive: [1] 2.9% | [2] -0.5% | [3] 4%

CN1CCCN(C(c2ccccc2)c2ccc(Cl)cc2)CC1 (stereo unspecified)
inactive: [1] 3.2% | [2] -1.8% | [3] -8.8%

CN=C(NC#N)NCCSCc1nc[nH]c1C
inactive: [1] -0.4% | [2] 0.9% | [3] -3.5%

COc1c(O)ccc2c1CN1CCc3cc4c(cc3C1C2)OCO4 (stereo unspecified)
inactive: [1] -8.1% | [2] -2.1% | [3] -16.1%

C[C@@H]1C[C@H]2[C@@H]3C[C@H](F)C4=CC(=O)C=C[C@]4(C)[C@@]3(F)[C@@H](O)C[C@]2(C)[C@@]1(O)C(=O)CO
inactive: [1] 0.3% | [2] 0.4% | [3] 0.5%

C[C@H]1C[C@@H]2[C@H]([C@@H](O)C[C@@]3(C)[C@H]2CC[C@]3(O)C(=O)CO)[C@@]2(C)C=CC(=O)C=C12
inactive: [1] -2.2% | [2] 0.7% | [3] -0.7%

COc1cc(C2Nc3ccccc3C(=O)N2c2ccccc2)ccc1O (stereo unspecified)
inactive: [1] 0.9% | [2] 0% | [3] -4.4%

COc1cc(OC)cc(C(C)=O)c1
inactive: [1] -1.9% | [2] -1.3% | [3] -0.1%

COC1CCN(C(=O)c2ccc(OC3CCN(Cc4ccccn4)CC3)cc2)CC1
inactive: [1] 2.5% | [2] 2.3% | [3] 0.5%

Cc1ccc(C2CC(=O)C(C=NCCN3CCN(CC(=O)Nc4cc(C)cc(C)c4)CC3)=C(O)C2)cc1 (stereo unspecified)
inactive: [1] 2% | [2] 0.6% | [3] 0.4%

O=C(O)c1ccc(OCCn2ccnc2)cc1
inactive: [1] 2.9% | [2] -0.2% | [3] -0.6%

COc1ccc(C(=O)Oc2ccc3c(C)cc(=O)oc3c2C(C)=O)cc1
inactive: [1] 0.7% | [2] -0.3% | [3] 3%

O=C(CC(NC(=O)OCc1ccccc1)C(=O)O)OCc1ccccc1 (stereo unspecified)
inactive: [1] -3.2% | [2] -2.1% | [3] 2.5%

C/C(=N\N=C1\NC(=O)C(CC(=O)Nc2ccc(Cl)cc2)S1)c1ccco1 (stereo unspecified)
inactive: [1] -0.1% | [2] 0.1% | [3] -0.2%

CC(=O)N(CCC(Cc1ccccc1)c1ccc2c(c1)OCO2)Cc1ccc(Cl)cc1 (stereo unspecified)
inactive: [1] 3.5% | [2] 0.1% | [3] -1%

O=C1C2C3C=CC(C4CC34)C2C(=O)N1/N=C/c1ccc(-c2ccc([N+](=O)[O-])cc2)o1 (stereo unspecified)
inactive: [1] 2.1% | [2] 3.4% | [3] -1.8%

CCCn1c(=O)c2[nH]c(C3CCCC3)nc2n(CCC)c1=O
inactive: [1] 4.7% | [2] 0.8% | [3] -1.9%

O=C(NCCc1c[nH]c2ccccc12)OCCSS(=O)(=O)O
inactive: [1] -4.5% | [2] -0.2% | [3] 3.7%

COc1ccc(Cl)cc1C(=O)NCCc1ccc(S(=O)(=O)NC(=O)NC2CCCCC2)cc1
inactive: [1] -1.1% | [2] -1.6% | [3] -9.4%

NNC(=O)c1cc(O)c(O)c(O)c1
inactive: [1] -3.2% | [2] -1% | [3] -2.8%
